Our source for the outcome values is PubChem BioAssay AID720690 (Broad Institute, 2013).

A short description of this assay: general mammalian cell viability loss – activator set, cherry-pick, cytotoxicity control for miR-122 modulator project, dose response (AID 720690).

Results with a measured potency or affinity are listed apart. Activity calls are given as the source filed them.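 Rule for the calls: active = every repeat run showing a signal drop whose fitted half-maximal concentration is at most twice the top tested concentration; inconclusive = repeat runs disagree, or flat partial drop, or poor fit; inactive = the rest.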

Regarding `COc1ccccc1C(=O)N1C[C@@H]2[C@H](c3ccccc31)[C@H](CO)N2CC1CCCC1`, the molecule was classed as inactive.

In the case of `C/C=C/c1ccc2c(c1)O[C@H](CN(C)C(=O)c1cnccn1)[C@H](C)CN([C@@H](C)CO)S2(=O)=O`, the molecule was classed as inactive.

For `CN1C(=O)c2cc(NS(C)(=O)=O)ccc2OC[C@@H]2O[C@H](CC(=O)O)CC[C@H]21`, the molecule was called inactive.

On to `COCC(=O)NC[C@H]1N[C@H](CO)[C@H]1c1ccc(C2=CCCC2)cc1`, for which the molecule was called inactive.

Regarding `Cc1ccc(-c2ccc3c(c2)O[C@H](CN(C)C(=O)CC2CC2)[C@H](C)CN([C@H](C)CO)S3(=O)=O)cc1`, the molecule was called inactive.

`COc1ccc(S(=O)(=O)N(C)C[C@@H]2Oc3cc(-c4cccc(F)c4)ccc3S(=O)(=O)N([C@H](C)CO)C[C@H]2C)cc1`: the result was inactive.

For the molecule `C[C@@H]1CN([C@H](C)CO)C(=O)c2cc(NC(=O)Nc3ccc(C(F)(F)F)cc3)ccc2O[C@@H]1CN(C)CC1CCCCC1`, the molecule was classed as inactive.

Take `CN1C(=O)c2cc(NC(=O)Nc3cccc(Cl)c3)ccc2OC[C@@H]2O[C@H](CC(=O)NCCc3ccncc3)CC[C@H]21`: the molecule was classed as inactive.

Regarding `CCC(=O)N1C[C@H]2[C@@H](c3ccccc31)[C@H](CO)N2Cc1cc(F)ccc1F`, the molecule was classed as inactive.

Regarding `Clc1ccc(CSc2nnc(-c3ccncc3)o2)c(Cl)c1`, the outcome was inactive.

Consider `CN1C(=O)c2cc(NC(=O)c3cccs3)ccc2OC[C@@H]2O[C@H](CC(=O)NCCN3CCCCC3)CC[C@H]21`, for which the molecule was classed as inactive.

As to `COCC(=O)N(C[C@@H]1N[C@H](CO)[C@H]1c1ccc(C2=CCCC2)cc1)C(C)C`, the molecule was classed as inactive.

Regarding `C[C@H]1CCCCO[C@@H](CN(C)CC2CCCCC2)[C@@H](C)CN([C@@H](C)CO)C(=O)c2cc(NC(=O)Nc3cccc4ccccc34)ccc2O1`, the molecule was called inactive.

For the molecule `COCC(=O)N1[C@H](CO)[C@H]2c3ccccc3N(C(=O)c3ccccc3F)C[C@H]21`, the molecule was classed as inactive.

Turning to `C/C=C/c1ccc([C@H]2[C@@H](CO)N(C(=O)NC(C)C)[C@H]2CN(C)C(=O)CC)cc1`, the molecule was classed as inactive.

Consider `CCCCNC(=O)Nc1nnc(-c2ccc(OCC)cc2)o1`, for which the outcome was inactive.

For the molecule `CCNC(=O)C[C@H]1CC[C@H]2[C@H](COc3ccc(NS(C)(=O)=O)cc3C(=O)N2C)O1`, the molecule was classed as inactive.

In the case of `C/C=C/c1ccc([C@@H]2[C@@H](CN(C)C(=O)CC)N(C(=O)NC(C)C)[C@H]2CO)cc1`, the molecule was classed as inactive.

Regarding `Cc1cc(C(=O)Nc2ccc3c(c2)C(=O)N(C)[C@@H]2CC[C@H](CC(=O)N[C@@H](C)c4ccccc4)O[C@H]2CO3)no1`, the molecule was called inactive.

On to `Cc1cc2n(n1)C(c1cn(-c3ccccc3)nc1C)Nc1c(C)cccc1-2` (configuration not stated), for which the molecule was classed as inactive.

On to `C[C@@H]1CCCCO[C@H](CN(C)CC2CCCCC2)[C@H](C)CN([C@H](C)CO)C(=O)c2cc(NC(=O)Nc3ccc4c(c3)OCO4)ccc2O1`, for which the molecule was called inactive.

Turning to `COCC(=O)N1[C@H](CO)[C@@H](c2ccccc2)[C@H]1CN(C)C(=O)c1ccncc1`, the outcome was inactive.

In the case of `COc1cccc(C(=O)Nc2ccc3c(c2)C(=O)N(C)[C@@H]2CC[C@@H](CC(=O)N[C@H](C)c4ccccc4)O[C@@H]2CO3)c1`, the result was inactive.

As for `CCNC(=O)C[C@@H]1CC[C@H]2[C@@H](COc3ccc(NC(=O)Nc4ccc(F)cc4)cc3C(=O)N2C)O1`, the outcome was inactive.

In the case of `OC[C@H]1[C@@H](c2ccccc2)[C@H](CNCC2CCC2)N1CC1CC1`, the call was inactive.

Consider `CC#CCCCC(=O)Nc1ccccc1C(=O)O`, for which the molecule was classed as inactive.

As for `O=C(NC[C@H]1[C@H](c2ccccc2)[C@@H](CO)N1Cc1ccccn1)C1CC1`, the molecule was classed as inactive.

On to `O=C(COc1ccccc1F)N1CCc2ccccc2C1`, for which the call was inactive.

For the molecule `COc1cccc(C(=O)Nc2ccc3c(c2)C(=O)N(C)[C@H]2CC[C@H](CC(=O)NCc4ccc(F)cc4)O[C@@H]2CO3)c1`, the outcome was inactive.

Turning to `COc1cccc(C(=O)Nc2ccc3c(c2)C(=O)N(C)[C@@H]2CC[C@@H](CC(=O)NCc4ccc(F)cc4)O[C@@H]2CO3)c1`, the result was inactive.

Take `Cc1ccccc1NC(=O)Nc1ccc2c(c1)C(=O)N(C)[C@@H]1CC[C@H](CC(=O)NCC3CC3)O[C@@H]1CO2`: the call was inactive.

In the case of `CN(c1ccccc1)S(=O)(=O)c1ccc(C(=O)Nc2cccc(S(=O)(=O)N3CCOCC3)c2)cc1`, the molecule was classed as inactive.

Turning to `CNC(=O)C[C@@H]1CC[C@H]2[C@H](COc3ccc(NC(=O)c4cccc(OC)c4)cc3C(=O)N2C)O1`, the molecule was classed as inactive.

In the case of `CN1C(=O)c2cc(NC(=O)c3cccs3)ccc2OC[C@@H]2O[C@@H](CC(=O)O)CC[C@@H]21`, the molecule was called inactive.

For `CCC(=O)N(C)C[C@@H]1[C@@H](c2ccccc2)[C@H](CO)N1Cc1cccnc1`, the call was inactive.

Take `COCC(=O)Nc1ccc2c(c1)C(=O)N(C)[C@@H]1CC[C@@H](CC(=O)NC3CCCC3)O[C@H]1CO2`: the outcome was inactive.

`CCNC(=O)CCC(=O)Nc1cc(Cl)ccc1C`: the molecule was classed as inactive.
